Compound activity (PubChem)
GoLoco inh red: qHTS Assay for Inhibitors of RGS12 GoLoco Motif Activity (Red Fluorophore); Potency, µM (series often up to 61.6 µM), most hits filed as inhibitors; Gai1:RGS12 GoLoco peptide FP, rhodamine, 10 min; hit rate 0.44% among 230,000; AID 880, 2007; Guanine nucleotide-binding protein G(i) subunit alpha-1 (Homo sapiens), P63096; active = well fitted inhibition curve with a large enough effect, not every such curve was filed as active; inactive = no such curve, though single readings can be large or run the other way; also: nearly all actives have a fitted effect of over 30% in size
HTT aggregate: qHTS Multiplex Assay to Identify Dual Action Probes in a Cell Model of Huntington: Aggregate Formation (GFP); PC12 HttQ103-GFP aggregates, Acumen cytometry, 40 h; Potency, µM (series often up to 46.1 µM), actives largely listed as inhibitors; hit rate 1.1% among 220,000; AID 1688, 2009; active = well fitted curve in the direction sought with a large enough effect; inconclusive = small, poorly fitted or top-dose-only effect, or another doubt; inactive = no such curve, though single readings can be large; an effect the other way counts as inactive or inconclusive; also: nearly all actives have a fitted effect of over 60% in size
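Compounds (qHTS titration) were added to PC12 cells expressing an ecdysone-driven HTT exon 1 Q103–GFP fusion after induction with 100 nM tebufenozide. Aggregate formation was measured as GFP objects in cell lysates.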
ALDH1A1 inh: qHTS Assay for Inhibitors of Aldehyde Dehydrogenase 1 (ALDH1A1); Purified ALDH1A1, NADH fluorescence, propionaldehyde substrate; Potency, µM (series often up to 75.3 µM), hits mostly inhibitors; hit rate 7.3% among 220,000
HPGD block: qHTS Assay for Inhibitors of HPGD (15-Hydroxyprostaglandin Dehydrogenase) | purified HPGD, NADH fluorescence kinetic, PGE2 substrate | Potency, µM, most hits filed as inhibitors | hit rate 4.3% among 150,000 | AID 894, 2007
Target sequence (P15428 whole entry, looked up): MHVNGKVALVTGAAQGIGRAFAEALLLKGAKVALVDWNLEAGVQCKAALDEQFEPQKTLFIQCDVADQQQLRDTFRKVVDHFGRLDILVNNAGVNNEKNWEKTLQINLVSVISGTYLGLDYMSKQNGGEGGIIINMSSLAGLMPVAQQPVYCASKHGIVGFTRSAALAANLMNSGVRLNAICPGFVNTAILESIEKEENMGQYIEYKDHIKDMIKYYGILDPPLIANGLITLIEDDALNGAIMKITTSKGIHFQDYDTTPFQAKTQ
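NADH formation kinetics: reaction with 30 uM PGE2 and 1 mM NAD+ (final), 20 nM enzyme, Tris-HCl pH 8 with Tween 20, after 15 min compound preincubation at room temperature. Fluorescence change, last versus first of five reads.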
HTT cytoprotect: qHTS Multiplex Assay to Identify Dual Action Probes in a Cell Model of Huntington: Cytoprotection (ATP). hit rate 0.14% among 230,000. Potency, µM (top dose mostly 56.4 µM), hits mostly activators. AID 1471, 2008. PC12 HTT-Q103 induced, cytoprotection, ATP luminescence, 40 h; active = well fitted curve in the direction sought with a large enough effect; inconclusive = small, poorly fitted or top-dose-only effect, or another doubt; inactive = no such curve, though single readings can be large; an effect the other way counts as inactive or inconclusive; also: nearly all actives have a fitted effect of over 45% in size
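Cells were plated at 1500 per well in phenol red-free DMEM with 5% equine and 5% calf serum. Tebufenozide (100 nM final) and compounds were added, then ATPlite reagent, and luminescence was read.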
PNC inhibitor: High Content Assay for Compounds that inhibit the Assembly of the Perinucleolar Compartment; PC3M PTB-GFP, PNC prevalence imaging, 16 h; hits give low values; activity change (PNC), negative = inhibition, % at 10 µM; hit rate 3.1% among 140,000;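 active = readout at or below -70, meaning at least 70% loss of cells showing the perinucleolar compartment, a nuclear body marking cancer cells; inconclusive = readout between -30 and a set limit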
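Compounds are pinned in duplicate onto adhered PC3M cells stably expressing GFP-tagged PTB and incubated 16 h at 37 C. Cells are then fixed, nuclei stained with Hoechst, and PNC-positive cells counted.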
Hits are given with their value; - = inactive; ? = inconclusive; . = no result shown; [ ] = remark or other dose. Shown are actives, neighbours in structure and some others; about 11% of the full set was active somewhere. Unless noted, calls follow the shape of the dose curve; as a rule, active = well fitted inhibition curve with a large enough effect (not every such curve was filed as active); inconclusive = small, poorly fitted or top-dose-only effect, or another doubt; inactive = no such curve, though single readings can be large or run the other way.

SMILES	GoLoco inh red	HTT aggregate	ALDH1A1 inh	HPGD block	HTT cytoprotect	PNC inhibitor
COC(=O)c1cc2sccc2n1CC(=O)N1CCCc2ccccc21	-	-	-	-	-[10 µM]	-
Cc1ccccc1OCC(=O)N/N=C/c1cn(Cc2ccccc2)c2ccccc12	-	-	?	?	-[1.9 µM]	-
CC1(C)Cc2ccccc2-c2nnc(-c3ccccc3)n21	-	-	-	-	-	-
Cn1c(SCC(=O)N2CCN(c3ccccc3)CC2)nnc1-c1ccco1	-	-	13µM	-	-	-
CCCCC1=CC2=CC(=O)C(C)(OC(=O)CC)C(=O)C2=CN1CCCN(CC)CC (centres undefined)	-[14.2 µM]	.	-[13.5 µM]	-	-[10 µM]	.
O=C(O)c1cccc(Oc2ccccc2[N+](=O)[O-])c1	-	-	-	-	-[10 µM]	-116.4
O=C(COC(=O)c1cccc(NS(=O)(=O)c2ccc(F)c(F)c2)c1)NC(=O)NC1CCCC1	-	-	-	-	-[1.9 µM]	?
CN(CCCCCC(=O)/C=N/O)Cc1ccccc1	-	-	-	-	-[10 µM]	-
COc1ccc(/C=N/NC(N)=S)cc1OC(=O)c1ccccc1	-	-	-	25µM	-	-
COc1ccc(CC(=O)Nc2ccc(C(=O)Nc3ccccc3C(=O)O)cc2)cc1OC	-	-	28.2µM	-	?	?
Oc1[nH]c(=S)sc1C=C1N=c2ccccc2=N1	-	-[9.22 µM]	-	.	-[10 µM]	.
Cc1ccc(S(=O)(=O)Cn2nnnc2C(C)N2CCN(C(=O)c3ccco3)CC2)cc1 (centres undefined)	-	-	25.1µM	-	-	-
COc1ccc(Cn2c(S(=O)(=O)CC(N)=O)nc3ccccc32)cc1[N+](=O)[O-]	-	-[9.22 µM]	7.08µM	.	-[10 µM]	.
c1ccc(-c2cccc(N3CC[C@@]4(CCCNC4)C3)c2)cc1	-	.	?	-	-	.
COC(=O)c1ccc(CO/N=C/c2ccc(OC)cc2)o1	-	-	-	.	-	.
CCN(CC)S(=O)(=O)c1cccc(NC(=O)c2cc(-c3cccs3)nn2-c2ccccc2)c1	-	-	-	-	-[10 µM]	-
COc1cccc(NS(=O)(=O)c2cc(C)sc2C)c1	-	-	-	?	-[10 µM]	-100
CC(=O)C1=C(C)NC(=O)NC1c1ccccc1 (centres undefined)	-	-	-	-	-	-
O=C(Nc1nc2cc3c(cc2s1)OCCO3)c1cccs1	-	-[9.22 µM]	.	.	-[10 µM]	.
Cc1ccc(Cn2c(NCCc3ccccc3)nc3c2c(=O)n(C)c(=O)n3C)cc1	-	?	-	-	-	?
Cn1c(=O)c(-c2cc(Br)ccc2N)nc2ccccc21	-	13µM	-	-	-[10 µM]	?
Cc1c(CNC2CCCC2)c(C(=O)O)c(C)n1Cc1ccccc1	-	0.794µM	-	-	-[10 µM]	?
O=C(NCc1ccccc1Cl)c1ccc2c(c1)SC1=NS(=O)(=O)CCN12	-	-	4.5µM	.	-	.
Cc1ccccc1C(=O)NCC(=O)NNC(=S)NC(=O)c1ccccc1	-	-	?	-	.	-83.1
COc1cccc([C@@H]2Oc3ccc(Br)cc3C[C@H]2OC(=O)N[C@H]2CCCc3ccccc32)c1	-	.	-	-	-	.
SMILES	GoLoco inh red	HTT aggregate	ALDH1A1 inh	HPGD block	HTT cytoprotect	PNC inhibitor
CC(=O)O[C@]12CC[N@+]3(C)CCCC[C@@H]3[C-]1Nc1ccccc12	-[14.2 µM]	.	-[13.5 µM]	-	-[10 µM]	.
O=C(CSc1nc2ccccc2s1)N1CCCCC1	-	-	4.5µM	2.8µM	-	?
CCOc1ccc(C(=O)NC(=S)NC2CCCC2)cc1[N+](=O)[O-]	-	-	13µM	-	-[10 µM]	?
CN(c1ccc(O)cc1)c1nc(-c2ccccc2)cs1	-	-	-	15.8µM	-[10 µM]	?
O=c1c(-c2ccc(F)cc2)nc2cnc(N3CCOCC3)nc2n1C[C@H]1CCCO1	-	.	?	-	-	.
O=C(NC(=S)Nc1ccc(Cl)cn1)c1cccs1	-	-	?	-	-	-
